According to PubChem BioAssay (NCI):
About 83,000 compounds went through this panel and 20% of them were active in at least one assay; those are over-represented in the sample as a whole.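 Percent growth is the endpoint: 0 to 100 indicates growth inhibition (40 means 60% inhibition), 0 means no net growth, and negative values indicate cell death.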 Values without a mark were called inactive. Active and inactive are the calls of the source. The calls were made as follows: active = growth percent below 10; inactive = the rest.

Columns and labels:
Assay in all cases: NCI-60 one-dose screen, 48 h (100 = growth as untreated, 0 = no growth, -100 = all killed)
Settings in all cases: 10 µM unless noted
[1] = system: SR leukemia
[2] = system: RPMI-8226 leukemia
[3] = system: OVCAR-8 ovarian
[4] = system: OVCAR-5 ovarian
[5] = system: OVCAR-4 ovarian
[6] = system: SK-OV-3 ovarian
[7] = system: IGROV1 ovarian
[8] = system: OVCAR-3 ovarian
[9] = system: HS 578T breast
[10] = system: NCI/ADR-RES ovarian
[11] = system: T-47D breast
[12] = system: BT-549 breast
[13] = system: MDA-MB-435 melanoma
[14] = system: SW-620 colon
[15] = system: MCF7 breast
[16] = system: HCC-2998 colon
[17] = system: KM12 colon
[18] = system: HCT-116 colon

| SMILES | growth [1] | growth [2] | growth [3] | growth [4] | growth [5] | growth [6] | growth [7] | growth [8] | growth [9] | growth [10] | growth [11] | growth [12] | growth [13] | growth [14] | growth [15] | growth [16] | growth [17] | growth [18] |
| --- | --- | --- | --- | --- | --- | --- | --- | --- | --- | --- | --- | --- | --- | --- | --- | --- | --- | --- |
| COc1cc(C(=O)/C=C/c2cccnc2Nc2ccc(Cl)cc2)cc(OC)c1OC | 5.22% (active) | -30.2% (active) | -17.6% (active) | -78.3% (active) | -90.4% (active) | -5.2% (active) | -60.9% (active) | -97.1% (active) | 29.4% | 3.59% (active) | -67.3% (active) | -19.1% (active) | -58% (active) | -71.5% (active) | -54.4% (active) | -84.3% (active) | -86.8% (active) | – |
| NC(=NCCCOc1ccc(Cl)cc1)Nc1ccc(C(F)(F)F)cc1 | -23.7% (active) | -1.68% (active) | 66.3% | 48.4% | 34% | 78.1% | -20.5% (active) | 58.3% | 52.4% | 62.8% | 2.82% (active) | 73.2% | 8.95% (active) | 14.5% | 9.17% (active) | – | 25.2% | 8.24% (active) |
| Cn1cc(C(=O)c2nc(-c3c[nH]c4ccccc34)no2)c2ccccc21 | 44.1% | 78.9% | 91.1% | 66% | 57.3% | 69.8% | 25.7% | 12.8% | 56.2% | 64.2% | 44.4% | 69.7% | 7.96% (active) | 56.8% | 20% | 45.5% | 21.9% | – |
| CCN1CCN(c2nc(NCCNc3ccnc4cc(Cl)ccc34)c3ccccc3n2)CC1 | -25.5% (active) | -25.4% (active) | 2.98% (active) | 53.7% | 33.7% | 51.8% | 28.6% | 8.7% (active) | 49.8% | 70.3% | -10.8% (active) | 51.8% | -66.2% (active) | 1.44% (active) | 18.6% | 35.8% | 7.58% (active) | – |
| COc1ccc(-c2nnc(SCC(=O)c3ccc(Cl)cc3)o2)cc1 | 105% | 101% | 99% | 93.3% | 98% | 104% | 105% | 103% | 109% | 95.6% | 89.6% | 105% | 108% | 107% | 108% | – | 102% | 107% |
| O=C1/C(=C(/c2ccccc2)N2CCOCC2)Cc2ccccc21 | 26.6% | 16.5% | 20.4% | 34.4% | 31.7% | 93.6% | 14% | -60.7% (active) | 5.18% (active) | -33.1% (active) | -34.4% (active) | -7.68% (active) | 12.6% | 0.554% (active) | 17.9% | -71.8% (active) | 36.2% | – |
| Nc1ccc(-c2cc3c(Nc4ccc(Oc5cccc(C(F)(F)F)c5)c(Cl)c4)ncnc3s2)cc1 | 50.4% | 53.1% | 73.3% | 93.4% | 77.8% | 83% | 59.9% | 56.6% | 83.1% | 69.7% | 43.8% | 73% | 70.3% | 101% | 34.7% | – | 44.5% | 67.9% |
| Cc1cc(C)nc(SC2=C(Nc3cccc(Cl)c3C)C(=O)N(Cc3ccccc3)C2=O)n1 | 31.8% [30 µM] | 12.5% [30 µM] | 64.2% [30 µM] | 81.8% [30 µM] | 49% [30 µM] | 91.6% [30 µM] | 73% [30 µM] | 64.6% [30 µM] | 60.7% [30 µM] | 52.1% [30 µM] | 37.1% [30 µM] | 48.1% [30 µM] | 42.1% [30 µM] | 65.4% [30 µM] | 30.7% [30 µM] | – | 53.2% [30 µM] | 44.1% [30 µM] |
| COC(=O)[C@@H]1CCCN1C(=O)[C@@H]1CCCN1C(=O)[C@H](Cc1ccccc1)NC(=S)Nc1cc(C(F)(F)F)cc(C(F)(F)F)c1 | 80.9% | 43.9% | 41.6% | 88.4% | 77.9% | 98.1% | 108% | 24.6% | 83.7% | 67.4% | 92.3% | 81.1% | 86.5% | 93% | 67.1% | – | 45.1% | – |
| O=S(=O)(Nc1ccc(NS(=O)(=O)c2ccccc2)c(Cl)c1)c1ccccc1 | 90.9% | 90.8% | 103% | 108% | 100% | 104% | 98.6% | 104% | 103% | 100% | 106% | 105% | 107% | 99.1% | 91.6% | – | 104% | 97.6% |
| O=C1c2c(O)cc(O)cc2-c2c(-c3ccc(O)cc3)oc3cc(O)cc1c23 | 0.6% (active) | 41.8% | 46.6% | 111% | 61.5% | 15.7% | 52.2% | 44% | 32.1% | 90.4% | 8.47% (active) | 50.8% | 52.9% | 45.3% | 33.2% | – | 58.3% | 32.5% |
| Brc1ccc(-c2csc(Nc3ccccn3)n2)cc1 | 68.8% | 68% | 101% | 92.4% | 50% | 82.7% | 79.4% | 82.9% | 114% | 74% | 53.7% | 112% | 88.5% | 103% | 34.5% | -5.04% (active) | 86.4% | – |
| O=CNc1ccc2c(c1)Cc1cccc(NC=O)c1-2 | 108% | 103% | 99.5% | 89.6% | 112% | 104% | 103% | 90.2% | 97.1% | 99.7% | 96.8% | 94.1% | 100% | 98.2% | 86.1% | 97.4% | 67.8% | – |
| CCCc1cc(=O)n2c(C(=O)Nc3ccc(F)cc3)c(C(=O)Nc3ccc(F)cc3)sc2n1 | 53.4% [30 µM] | 78.2% [30 µM] | 16.6% [30 µM] | 74.7% [30 µM] | 36.9% [30 µM] | 48.5% [30 µM] | 72.6% [30 µM] | 35.3% [30 µM] | 6.12% [30 µM] (active) | 33% [30 µM] | 97.1% [30 µM] | 78.4% [30 µM] | 83% [30 µM] | 82.9% [30 µM] | 62.6% [30 µM] | – | 84.9% [30 µM] | 38.1% [30 µM] |
| COc1ccc2c(c1)CC/C(=C\c1cncc(Br)c1)C2=O | 33.5% | 8.06% (active) | 90% | 86.8% | 86.5% | 99.7% | 94.8% | 95.9% | 116% | 83.1% | 66.1% | 95.7% | 82.7% | 42.6% | 39.3% | – | 63.7% | – |
| NC1=C(Cl)C(=O)c2ccc(S(N)(=O)=O)cc2C1=O | 2.63% (active) | -0.705% (active) | -53.9% (active) | -87.7% (active) | -100% (active) | -45.3% (active) | -85.5% (active) | -95.5% (active) | -21% (active) | -30.7% (active) | -46.1% (active) | -91.5% (active) | -86.8% (active) | -77.9% (active) | -49.5% (active) | -97.1% (active) | -72.1% (active) | – |
| O=c1ccccc(-c2ccc(-c3ccco3)cc2)c1O | 10% | 8.75% (active) | 12.7% | 54.9% | 23.7% | 18.2% | 12.9% | 28.8% | 59.3% | 12% | 28.7% | 28.1% | 26.3% | 27.8% | 15.3% | – | 23% | 21.8% |
